Measured values: PubChem BioAssay AID488975 (Johns Hopkins Ion Channel Center, 2010)
In all, about 310,000 compounds went through this assay and about 2,600 (0.84%) were called active.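 Rule for the calls: active = B-score over 3 SD under the library average, and starting fluorescence ratio not unusually high; inactive = the rest.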 The full list was thinned out, with actives kept by preference.

target: High affinity choline transporter 1 (Homo sapiens) (UniProt Q9GZV3); assay: inhibitors of human choline transporter CHT (AID 488975); details: CHT-expressing cells, membrane potential dye, choline response, at 10 µM; active compounds read low;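 for B-score: choline stimulus applied at its EC90 after an EC20 pre-addition; B-score computed on integrated fluorescence ratio after choline addition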
Sequence (Q9GZV3 whole entry, looked up): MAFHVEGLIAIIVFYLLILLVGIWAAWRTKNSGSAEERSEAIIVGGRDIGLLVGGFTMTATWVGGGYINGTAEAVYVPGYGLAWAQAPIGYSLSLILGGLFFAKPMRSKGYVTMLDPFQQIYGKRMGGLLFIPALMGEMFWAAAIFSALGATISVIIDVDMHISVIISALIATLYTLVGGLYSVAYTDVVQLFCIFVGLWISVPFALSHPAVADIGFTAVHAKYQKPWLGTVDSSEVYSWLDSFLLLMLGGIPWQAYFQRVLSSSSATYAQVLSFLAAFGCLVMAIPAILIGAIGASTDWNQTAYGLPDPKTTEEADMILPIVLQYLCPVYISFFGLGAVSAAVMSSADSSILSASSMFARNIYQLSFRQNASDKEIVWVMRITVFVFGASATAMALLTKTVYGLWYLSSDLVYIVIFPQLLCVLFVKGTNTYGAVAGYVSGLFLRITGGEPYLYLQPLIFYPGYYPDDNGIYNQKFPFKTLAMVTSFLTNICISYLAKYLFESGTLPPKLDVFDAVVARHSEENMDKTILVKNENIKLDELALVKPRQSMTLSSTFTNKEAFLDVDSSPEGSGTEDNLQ

Row | Structure (SMILES) | B-score
1 | OCCCNc1nccc(-c2cc(Nc3cccc(Cl)c3)ncn2)n1 | inactive
2 | Cc1c(Cl)cccc1NC(=O)NCc1ccc(C)n1C | inactive
3 | O=C(CC(Cc1ccccc1)C(=O)O)NCCc1ccc2c(c1)OCO2 (stereo not given) | inactive
4 | COc1cc(C(=O)NCC(=O)NCCSc2ccc(Br)cc2)cc(OC)c1OC | inactive
5 | Cc1nc2c(c(C)nn2-c2ccccc2)c(C)c1C | inactive
6 | O=C(Nc1ccccc1-c1nc2ccccc2[nH]c1=O)c1cccs1 | inactive
7 | Cc1c(Cl)c([N+](=O)[O-])nn1CC(=O)NCC1CCCO1 (stereo not given) | inactive
8 | C/C(=N/NC(=O)c1cc(Cl)ccc1O)C12CC3CC(CC(C3)C1)C2 | -7.51 (active)
9 | O=C(O)Cc1ccc(NCc2ccccc2Cl)cc1 | inactive
10 | CCc1ccc(Nc2n[n+](-c3ccccc3)c(-c3cccc(Cl)c3Cl)s2)cc1 | inactive
11 | CC(C)CCn1c(CN(C)Cc2ccccc2)nc2c1c(=O)n(C)c(=O)n2C | -5.25 (active)
12 | Cc1ccc2nc(Nc3ccccc3O)nc(-c3ccccc3)c2c1 | inactive
13 | COc1ccc(S(=O)(=O)N2CCOC2CNC(=O)C(=O)NCc2ccncc2)cc1C (stereo not given) | inactive
14 | O=c1c2ccccc2nnn1CSc1nnnn1-c1ccccc1 | inactive
15 | COc1ccc(C(=O)NC(Cc2ccc(OC(=O)c3ccc(OC)cc3)cc2)C(=O)O)cc1 (stereo not given) | -5.4 (active)
16 | COc1ccc2sc(N(CCCN(C)C)C(=O)c3ccc(S(=O)(=O)N(C)C4CCCCC4)cc3)nc2c1 | inactive
17 | O=C(NCCCc1ccccc1)C(=O)c1c[nH]c2ccccc12 | inactive
18 | Cc1ccccc1Nc1c([N+](=O)[O-])ccc2nonc12 | inactive
19 | Cc1noc(C)c1CSCC(=O)Nc1ccc(Br)cc1Cl | inactive
20 | CC1CCN(C(=O)c2cccc(S(=O)(=O)N3CCCc4ccccc43)c2)CC1 | inactive
21 | O=C(CNC(=O)c1ccccc1Br)NCCSc1ccc(Br)cc1 | inactive
22 | Cc1oc2cc([N+](=O)[O-])c(O)c([N+](=O)[O-])c2c1C(=O)c1ccc(Br)cc1 | -6.57 (active)
23 | O=C(Nc1ccc(F)c(Cl)c1)C1CCN(S(=O)(=O)c2cccnc2)CC1 | -5.54 (active)
24 | O=C(NC1CCCCC1)c1ccc2c(=O)n(CC3CCCO3)c(=O)[nH]c2c1 (stereo not given) | inactive
25 | O=C(Oc1ccc(-c2nnco2)cc1)c1ccc(F)c(S(=O)(=O)N2CCOCC2)c1 | inactive
26 | CCC1CCCCN1CCCNC(=O)Cn1nc(-c2ccccc2)ccc1=O (stereo not given) | inactive
27 | COc1ccc(C(=O)Nc2ccc(CN3CCOCC3)cc2)cc1 | inactive
28 | O=S(=O)(Nc1ccccn1)c1cccc(S(=O)(=O)c2ccc(Cl)cc2)c1 | inactive
29 | O=C(Nc1ncccc1O)c1ccc(S(=O)(=O)N2CCCC2)cc1 | inactive
30 | COc1ccc(C(=O)OCC(=O)c2ccc(Cl)s2)c(OC)c1OC | inactive
